# Bioassay records deposited in PubChem by several laboratories.
# tim23-1 inh: inhibits growth of tim23-1 mutant yeast | S. cerevisiae tim23-1 growth, BacTiter-Glo luminescence, 24 h | inhibition, % at 20 µM | 330,000 compounds, 1.3% hits | AID 463212;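 active = growth inhibition of the mutant yeast at or above 50%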;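 also: temperature-sensitive mutant grown at 25 °C; plate controls were DMSO-treated mutant yeast for no effect and medium wells lacking yeast for full effect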
# TIM10 inh: inhibits growth of TIM10 yeast strain; S. cerevisiae TIM10 strain growth, BacTiter-Glo luminescence, 24 h; inhibition, % at 10 µM; 330,000 compounds, 1.4% hits;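 active = inhibition of 40% or more at the single tested concentration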;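 also: wild-type TIM10 isogenic control strain grown at permissive 25 °C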
# SKKanGAS inh: SKKanGAS growth inhibition | S. pyogenes SKKanGAS, kanamycin growth, BacTiter-Glo, 6 h | inhibition, % at 7.5 µM | 300,000 compounds, 1.3% hits;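 active = mean replicate score, as percent of positive control median, at least 50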;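 also: strain carries kanamycin resistance gene driven by streptokinase promoter and grows in 40 µg/ml kanamycin; loss of luminescence reflects streptokinase promoter inhibition or plain growth inhibition; 0% = median of DMSO wells and 100% = positive control at its reference dose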
# PfHsp90 set2: inhibits growth of yeast expressing Plasmodium falciparum Hsp90 | 310,000 compounds, 0.32% hits | AID 504621 | S. cerevisiae expressing PfHsp90, BacTiter-Glo ATP, 48 h; yeast lacking PDR1 and PDR3 efflux regulators | inhibition, % at 9.4 µM;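 active = every replicate shows inhibition above about 80%, whatever the replicate mean, limit read from the data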;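 also: 0% = DMSO neutral controls and 100% = 20 µM radicicol positive controls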
# tim10-1 inh: tim10-1 yeast growth inhibition. 330,000 compounds, 2.2% hits. AID 463190. S. cerevisiae tim10-1 ts strain growth, BacTiter-Glo, 24 h. inhibition, % at 20 µM;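 active = inhibition of at least 40%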;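 also: mutant grown at 25 °C; 0% = DMSO wells with yeast and 100% = wells holding no yeast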
# NLRP3 yeast inh: NALP3 inhibition in yeast. Yeast reconstituted NLRP3/ASC/caspase-1, beta-gal luminescence, 24 h. inhibition, % at 10 µM. 330,000 compounds, 0.39% hits;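 active = inhibition of 50% or more; inactive = inhibition below 50%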;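 also: plate controls were induced DMSO wells for no effect and uninduced yeast grown without galactose for full effect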
# TIM10 conf: confirmation of TIM10 yeast growth inhibitors. shares compounds with TIM10 inh. S. cerevisiae tim10 strain growth, BacTiter-Glo luminescence, 24 h. inhibition, % at 10 µM. 4,600 compounds, 63% hits;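 active = inhibition of yeast growth at or above a set limit in either of two replicates at 10 µM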;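 also: this counterscreen used the strain with wild-type TIM10; 0% = yeast with DMSO and 100% = medium wells lacking yeast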
# tim23-1 confirm: confirmation of tim23-1 mutant yeast growth inhibitors; inhibition, % at 20 µM; AID 463218; shares compounds with tim23-1 inh; 4,400 compounds, 83% hits; S. cerevisiae tim23-1 growth, BacTiter-Glo luminescence, 24 h;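 active = inhibition above about 39% in either of two replicate wells at 20 µM, limit read from the data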;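 also: temperature-sensitive tim23-1 mutant grown at 25 °C; 0% = DMSO wells with yeast and 100% = medium wells without yeast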
# Active calls of the source: *; . = no result shown. Sampled rows, rich in hits. Any-hit rate of the full collection: about 4.6%.
SMILES,tim23-1 inh,TIM10 inh,SKKanGAS inh,PfHsp90 set2,tim10-1 inh,NLRP3 yeast inh,TIM10 conf,tim23-1 confirm
Cc1ccc(Cc2cnc(NC(=O)C3CCCO3)s2)cc1 (stereo unspecified),32.6,18.8,3.7,9.2,23.6,19.9,.,.
O=C(N/N=C/c1ccccc1O)c1ccc2c(c1)OCO2,66.8*,50.5*,104.7*,3.7,30.8,14.7,43.1*,74.2*
O=C(Nc1ccncc1)Nc1cccc(Cl)c1,-7.1,11.0,-2.1,22.5,-25.9,8.1,.,.
Cc1cc(-c2nnc(SCC(=O)Nc3ccc(F)cc3F)n2N)n[nH]1,11.0,-0.8,-0.6,8.5,12.7,-3.8,.,.
CC1CCCN(Cc2c(O)ccc3c(=O)c(-c4nc5ccccc5s4)c(N)oc23)C1 (stereo unspecified),55.7*,52.0*,34.4,19.3,38.0,14.5,51.4*,58.2*
CCN(CC)CCn1c2c(c(SCC(=O)Nc3ccc(F)c(F)c3)nc1=O)CCC2,-8.2,-7.2,3.8,9.1,-5.4,3.0,.,.
Cc1nc2c(ccc3nc(NC(=O)c4ccc(S(=O)(=O)N(C)C)cc4)sc32)s1,5.4,5.6,35.8,21.3,7.8,6.9,.,.
CCCc1ccc(O)c(N=Cc2cc(Br)cc(OCC)c2O)c1,56.5*,43.1*,11.3,9.2,37.4,31.6,32.9*,74.3*
CCCCC(=O)Nc1cccc2c1C(=O)N(c1ccccc1)C2=O,50.2*,43.3*,-1.3,-9.6,32.0,3.1,39.8*,51.7*
O=C(NCc1ccc(Cl)cc1)c1cc(S(=O)(=O)N2CCCCC2)c[nH]1,-9.2,-2.6,-9.4,2.2,10.6,15.7,.,.
N#C/C(=C/c1cccc([N+](=O)[O-])c1)C(=O)Nc1ccccc1O,73.1*,41.8*,-1.8,10.6,32.1,17.4,40.0*,57.0*
O=C(CCNC(=O)c1ccc(Br)cc1)Nc1nccs1,-12.8,-44.1,-0.2,-5.2,-1.0,1.2,.,.
CSc1ccc(C2NN=C(c3ccccc3)S2)cc1 (stereo unspecified),8.3,10.2,3.0,3.5,5.6,41.9,.,.
O=C(Nc1ccc(Cl)c(S(=O)(=O)Nc2ccccc2Cl)c1)c1cccs1,52.9*,44.7*,0.9,-62.0,32.6,-8.6,46.0*,69.0*
CCOC(=O)c1cc(-c2ccncc2)nc2c1c(C)nn2C,53.2*,45.3*,-0.7,-19.2,37.3,24.1,41.4*,50.8*
Cc1cccc(-c2nc(Nc3cccc(O)c3)c3ccccc3n2)c1,77.9*,52.5*,17.4,-44.4,6.1,37.7,50.5*,24.2
COc1ccc(C/C(N)=N/OC(=O)c2cccc([N+](=O)[O-])c2)cc1,72.6*,72.0*,2.4,-5.1,27.0,2.9,85.8*,67.6*
CC(C)OP(=O)(OC(C)C)/C(C=O)=N\Nc1ccc([N+](=O)[O-])cc1,67.2*,50.9*,0.9,-18.6,38.2,40.9,49.9*,67.5*
O=C(Nc1ccc2c(c1)nc1n2CCN(Cc2ccccc2)C1)c1cccs1,53.2*,66.7*,-4.3,-4.8,28.1,34.7,57.4*,73.3*
CSc1nsc(/C=C/Nc2ccc(C(=O)O)cc2)c1C#N,39.1,28.4,39.4,15.5,38.2,2.5,.,.
O=C(O)c1ccc(N/N=C/c2cc3cc4c(cc3nc2Cl)OCCO4)cc1,3.6,9.1,-25.2,7.6,-5.5,3.6,.,.
COc1cc(/C=C2\C(C)=C(C#N)c3nc(N)c(C#N)c(C)c32)ccc1OCC(=O)O,61.4*,43.6*,2.6,-10.6,39.5,8.3,31.1*,48.3*
CC(C)(C)NC(=S)NC(=O)C12CC3CCC(CC(C3)C1)C2,50.1*,44.8*,20.4,11.9,35.6,24.0,-12.2,59.4*
Cc1ccc(-n2c(O)c(C=Nc3ccc4c(c3)OCO4)c3ccccc3c2=O)cc1C,-40.4,-6.2,10.6,-10.4,6.5,-2.6,.,.
COc1ccc2c(C(=O)CCl)c[nH]c2c1,52.8*,43.1*,1.7,-14.4,21.0,-19.8,29.4,51.3*
SMILES,tim23-1 inh,TIM10 inh,SKKanGAS inh,PfHsp90 set2,tim10-1 inh,NLRP3 yeast inh,TIM10 conf,tim23-1 confirm
O=C(Nc1cccc(Cl)c1)N1CCCC1,50.6*,47.0*,4.1,-4.1,36.0,34.3,26.8,73.2*
Nn1cnc2c(c1=O)C1(CCCCC1)Cc1ccccc1-2,12.7,-16.5,-7.3,-19.6,-19.9,28.4,.,.
CCN1CCN(c2oc(/C=C/c3ccccc3)nc2C#N)CC1,5.5,31.4,2.9,12.4,4.7,17.5,.,.
CC(=O)Nc1ccc(/C=C2\CCc3ccccc3C2=O)cc1,61.4*,41.0*,-1.0,29.7,34.2,29.9,36.3*,46.0*
Cc1nc(-c2c(-c3ccc(O)cc3O)noc2C(F)(F)F)cs1,17.0,24.1,0.8,-6.6,17.5,0.7,.,.
Cc1ccc(C)c(S(=O)(=O)N2CCN(Cc3cc4c(cc3O)OCO4)CC2)c1,21.3,6.6,.,-4.3,14.3,15.5,.,.
COc1ccc(CCNc2oc(-c3ccc(C)cc3)nc2C#N)cc1OC,55.2*,53.1*,-2.4,-5.4,18.5,26.3,60.8*,75.8*
COc1ccc(C(=O)O/N=C(\N)Cc2ccc(Cl)cc2)cc1OC,67.6*,79.0*,-1.7,-17.3,-1.8,4.0,86.4*,49.0*
CCC(O)(CC)C(=O)N/N=C/c1cc(Br)cc(Br)c1O,66.9*,57.9*,89.2*,-19.0,14.0,14.2,49.0*,73.0*
Cc1ccc(S(=O)(=O)NC(=O)Nc2cc(C)ccc2F)cc1,-1.4,-3.7,-2.3,-11.9,9.0,-2.1,.,.
CC1=C(C)/C(=N/OC(=O)c2cccc([N+](=O)[O-])c2)C=CC1=O,61.7*,40.7*,-0.5,.,39.7,-0.4,19.2,85.8*
CCc1ccc(CN(C)C(=O)c2cc(COc3ccc(-n4cncn4)cc3)on2)cc1,54.1*,55.6*,4.0,7.2,25.6,32.7,46.1*,52.5*
COCCN1C(=O)C(C(=O)OC)CC2=C1CC(C)(C)CC2=O (stereo unspecified),.,.,.,-16.9,.,.,.,.
c1ccc(CCNc2ncnc3ccccc23)cc1,-3.8,12.9,6.1,-11.4,2.1,20.8,.,.
CCc1ccccc1NC(=O)CNC(=O)c1cc(C2CC2)nc2c1cnn2C(C)C,30.5,-7.7,.,-9.1,3.4,5.9,.,.
COc1ccc(NC(=S)N(C)CC2COc3ccccc3O2)cc1 (stereo unspecified),28.7,19.7,-3.7,0.7,23.2,15.1,.,.
CN(C(=O)c1ccnn1C)C1CCCN(Cc2ccccc2F)C1 (stereo unspecified),-4.9,-1.1,-2.2,-3.9,-10.0,12.2,.,.
O=C1/C(=C/c2ccncc2)SC(=S)N1C1CCCCC1,50.8*,50.1*,-22.9,-26.9,35.8,23.6,-7.8,38.6*
